In PubChem BioAssay (NCATS):
A number with no mark means an inactive call. How the calls were made is not given here.

Tested on: HIV-1 nucleocapsid protein NCp7 (binding to TG oligonucleotide)
Test: HIV Nucleocapsid (AID 346);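 further: potency is for inhibitors that block NC binding and lower polarization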
Conditions: HIV-1 NC / fluorescein-TGTGTGTG probe, fluorescence polarization
How it was run: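 Reagents dispensed (10 nM TG4xF, 100 nM HIV-1 NC), plates spun, compounds pin-transferred, then incubated 1 hr at room temperature before FP imaging. Buffer: Hepes pH 7.5, 250mM NaCl, 1uM ZnCl2, 100 uM TCEP, 5 mM 2-mercaptoethanol.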
Potency means the concentration at half of the fitted maximal effect.

| Compound | Potency [µM] |
| --- | --- |
| COc1ncc2nc(-c3ccccc3)c(=O)n(-c3ccccc3)c2n1 | > 20 |
| COc1ccc(-n2c(=O)c(-c3cccs3)nc3cnc(N4CCOCC4)nc32)cc1 | > 4 |
| COc1ccc(Oc2ncc3nc(-c4cccs4)c(=O)n(Cc4cccc(OC)c4)c3n2)cc1 | > 20 |
| COc1cccc(Cn2c(=O)c(-c3ccc(F)cc3)nc3cncnc32)c1 | > 20 |
| CCNc1ncc2nc(C)c(=O)n(C)c2n1 | > 20 |
| CN(C)c1ncc2nc(-c3ccccc3)c(=O)n(-c3ccccc3)c2n1 | > 20 |
| COc1ccc(NC(=O)N2CCCC3(CCN(C(=O)c4cccn4C)CC3)C2)cc1 | > 4 |
| COc1ccccc1CNc1ccnc(-c2ccoc2)n1 | > 20 |
| Cc1ccccc1-c1cncnc1Nc1ccccc1 | > 20 |
| N#CCCn1c(=O)cnc2cnc(N3CCNCC3)nc21 | > 20 |
| c1cncc(CNc2ccnc(-c3ccc4c(c3)OCO4)n2)c1 | > 20 |
| Cc1nc2cnc(N3CCOCC3)nc2n(CCc2ccccc2)c1=O | > 20 |
| CN1CCN(c2ncc3ncc(=O)n(-c4ccccc4)c3n2)CC1 | > 20 |
| COCCn1c(=O)c(CCc2ccccc2)nc2cnc(Oc3ccccc3)nc21 | > 20 |
| O=S(=O)(c1ccccc1)N1CCC2(CCCN(c3ccccn3)C2)CC1 | > 4 |
| O=C(c1ccco1)N1CCC2(CC1)CN(c1ccc(-c3ccccc3)cc1)C2 | > 20 |
| COc1cccc(-c2ccc3ncnc(NC4CCNCC4)c3c2)c1 | > 20 |
| COCC(=O)N1CCC2(CCN(Cc3ccncc3)CC2)CC1 | > 20 |
| O=C(Nc1cccc(F)c1)N1CCCC2(CCN(C(=O)c3csnn3)CC2)C1 | > 20 |
| COc1ccc(C(=O)N2CCC3(CCCN(c4ccc(-c5ccccc5)cc4)C3)CC2)cc1 | > 20 |

| Compound | Potency [µM] |
| --- | --- |
| O=c1cnc2cnc(Nc3ccccc3)nc2n1CCc1ccccc1 | > 20 |
| COc1cccc(Cn2c(=O)c(-c3ccc(Cl)cc3)nc3cnc(N4CCN(C)CC4)nc32)c1 | > 20 |
| CN1CCN(c2ncc3nc(-c4cccc(C#N)c4)c(=O)n(CCC#N)c3n2)CC1 | > 20 |
| CN(C)C(=O)c1ccc(-c2cncnc2N(C)Cc2ccco2)cc1 | > 20 |
| O=c1cnc2cnc(Oc3ccccc3)nc2n1CCc1ccccc1 | > 20 |
| COc1ccc(NC(=O)N2CCC3(CC2)CCN(C(=O)c2cccc(F)c2)CC3)cc1 | > 20 |
| Cc1nc2cnc(Oc3cccc(Cl)c3)nc2n(C[C@H]2CCCO2)c1=O | > 20 |
| COc1cccc(-c2nc(NCc3cccs3)c3ccccc3n2)c1 | > 20 |
| COCCn1c(=O)c(-c2cccc(F)c2)nc2cncnc21 | > 20 |
| Cc1cnc(CNc2nc(-c3cccc(NS(C)(=O)=O)c3)nc3ccccc23)cn1 | > 20 |
| CS(=O)(=O)N1CCC2(CC1)CN(Cc1nccs1)C2 | > 20 |
| COc1ccccc1-c1ccc2ncnc(NCCN3CCOCC3)c2c1 | > 20 |
| COCCNc1ncncc1-c1c(C)noc1C | > 20 |
| O=C(Nc1cccc(F)c1)N1CC2(CCN(C(=O)c3csnn3)CC2)C1 | > 20 |
| COc1ccc(-n2c(=O)c(C)nc3cnc(N4CCNCC4)nc32)cc1 | > 20 |
| Cn1c(=O)c(-c2ccccc2)nc2cnc(Nc3ccccc3)nc21 | > 4 |
| COc1ccc(CNc2nc(-c3c(C)noc3C)nc3ccccc23)c(OC)c1 | > 20 |
| CN(C)c1ncc2nc(-c3ccccc3)c(=O)n(Cc3ccc(F)cc3)c2n1 | > 20 |
| Clc1ccccc1-c1ccc2ncnc(N3CCNCC3)c2c1 | > 20 |
| COCCn1c(=O)cnc2cnc(N3CCOCC3)nc21 | > 20 |
